TROY signal inh = TROY signaling inhibition; Q293 LMP1-TROYcd NF-kB luciferase reporter, 4 h; inhibition, % at 10 µM; actives 0.98% (n = 360,000); AID 1347056;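 active = compounds whose plate-normalised and pattern-corrected inhibition of the luciferase reporter signal at the single screening dose is 50% or more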
LMP1 NFkB inh = inhibitors of Epstein-Barr LMP1-induced NF-kappaB reporter; LMP1-induced NF-kappaB luciferase reporter cells, luminescence; inhibition, % at 12.5 µM; actives 0.69% (n = 350,000); AID 504558; in the data active = inhibition above about 41%; inconclusive = no clear call, values can overlap the other calls
EWS-Fli inh = EWS/Fli transcriptional activity inhibition. AID 651661. A673 NR0B1-luciferase reporter, viability-normalised. actives 0.67% (n = 350,000). inhibition, % at 12.6 µM;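 active = mean inhibition of at least 50% after viability correction, with every replicate also passing that limit; inconclusive = mean reaches 50% but only one of two replicates passes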;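 also: firefly luciferase signal divided by Alamar Blue viability fluorescence both relative to DMSO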
TWEAK-Fn14 inh = TWEAK-Fn14 signaling inhibition. TWEAK-stimulated Fn14 reporter cells, luciferase luminescence, 8 h. inhibition, % at 10 µM. actives 2% (n = 360,000). AID 1159606; in the data active = inhibition above about 50%
LGR2 antag = blocks bursicon-induced cAMP signaling via Drosophila LGR2; inhibition, % at 9.99 µM; HEK293 LGR2, CRE-luciferase, bursicon-stimulated, 4 h; AID 720647; actives 0.35% (n = 380,000);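 active = drop in luminescence signal, shown as inhibition above about 50% in the replicate tests, limit read from the data, passing the limit was not always enough; inconclusive = probably only some replicates passing the limit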;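 also: agonist challenge used bursicon conditioned medium at about half maximal strength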
Of the large screens only hits and unclear results are named; the others gave an inactive call. Shown are actives, neighbours in structure and some others; about 2.6% of the full set was active somewhere.

COc1nc(=O)n(C2C=CC(=O)O2)cc1F (stereo not drawn)	TWEAK-Fn14 inh 64
O=C(NNc1nc2ccccc2s1)Nc1ccc(F)cc1	TWEAK-Fn14 inh 65
COc1ccc(Cl)cc1-c1cc(C(=O)Nc2ccc(C)c(NS(C)(=O)=O)c2)[nH]n1	TROY signal inh 53, TWEAK-Fn14 inh 72 (no result: LMP1 NFkB inh)
COc1ccc(NC(=O)N2CCCCN3[C@H](CO)[C@@H](c4ccc(C5=CCCC5)cc4)[C@H]3C2)cc1	none (no result: TROY signal inh, LMP1 NFkB inh, TWEAK-Fn14 inh, LGR2 antag)
N#C/C(=C\c1ccccc1[N+](=O)[O-])C(=O)NC1CCCCC1	none
C[C@H](NC(=O)C[C@H]1C[C@@H]2c3cc(NC(=O)CC4CC4)ccc3O[C@@H]2[C@@H](CO)O1)c1ccccc1	none (no result: TROY signal inh, LMP1 NFkB inh, TWEAK-Fn14 inh)
COc1ccccc1C(CC(=O)c1ccccc1)C(=O)c1ccccc1 (stereo not drawn)	none (no result: TROY signal inh, LMP1 NFkB inh, TWEAK-Fn14 inh)
N#CC1=C(N)NC(SCc2ccc(Br)cc2)=C(C#N)C12CCCCC2	TROY signal inh 54 (no result: EWS-Fli inh, LGR2 antag)
C#CCOCCOCCOCCNc1nc(N2CCN(C(=O)CCCCCCCCCCNC(=O)[C@H](CCCCN)n3cc(C[C@@H](C)CC)nn3)CC2)nc(N2CCN(C(=O)CCCCCCCCCCNC(=O)[C@H](CCCCN)n3cc(C[C@@H](C)CC)nn3)CC2)n1	TROY signal inh 65, TWEAK-Fn14 inh 51 (no result: EWS-Fli inh, LGR2 antag)
CCN(CC)S(=O)(=O)c1ccc2[nH]cc(C(=O)NCCN3CCCCCC3)c(=O)c2c1	none (no result: EWS-Fli inh)
Cc1ccc(C(=O)NCCn2cc(SCC(=O)Nc3cc(C)on3)c3ccccc32)cc1	TROY signal inh 73, TWEAK-Fn14 inh 84
CCC(=O)Nc1cc2nn(-c3ccc(C)cc3)nc2cc1C	TROY signal inh 90, LMP1 NFkB inh 63, EWS-Fli inh 77, TWEAK-Fn14 inh 93
Cc1nc2cc(N3CCN(C)CC3)c(NC(=O)Cc3ccccc3)cc2c(=O)n1Cc1ccccc1	TROY signal inh 59, TWEAK-Fn14 inh 87 (no result: EWS-Fli inh, LGR2 antag)
C[C@H]1CN([C@@H](C)CO)C(=O)c2cc(C#Cc3ccccc3)cnc2O[C@@H]1CN(C)S(=O)(=O)c1ccccc1F	none (no result: TROY signal inh, LMP1 NFkB inh, TWEAK-Fn14 inh)
Cc1ccc(C(=O)Nc2nc(-c3ccco3)c(-c3ccco3)s2)o1	TWEAK-Fn14 inh 83
COc1ccc(-c2cn3cc(C)ccc3n2)cc1F	TROY signal inh 61, TWEAK-Fn14 inh 76, LGR2 antag 90
O=C(C[C@H]1C=C[C@@H](NC(=O)C2CCOCC2)[C@@H](CO)O1)Nc1ccc(-c2ccccc2)cc1	none (no result: TROY signal inh, LMP1 NFkB inh, TWEAK-Fn14 inh)
Cc1ccc(C(=O)NCCn2cc(SCC(=O)N3CCOCC3)c3ccccc32)cc1	TROY signal inh 78, TWEAK-Fn14 inh 86
CC(=O)N1CCc2cc(S(=O)(=O)NCCC(=O)Nc3ccc4c(c3)OCCO4)ccc21	none (no result: EWS-Fli inh, LGR2 antag)
NC(=S)n1[nH]c(-c2ccc([N+](=O)[O-])cc2)c(N=Nc2ccc(Cl)cc2)c1=O	TROY signal inh 53.0, TWEAK-Fn14 inh 54.5 (no result: EWS-Fli inh, LGR2 antag)
Cc1ccccc1C(=O)N/N=C/c1ccc([N+](=O)[O-])s1	none (no result: EWS-Fli inh)
CO[C@H]1CN(C)C(=O)c2ccc(NC(C)=O)cc2OC[C@H](C)N(S(=O)(=O)c2cn(C)cn2)C[C@H]1C	none (no result: TROY signal inh, LMP1 NFkB inh, TWEAK-Fn14 inh)
C[C@H]1[C@H](C)CC[C@]2(C(=O)O)CC[C@]3(C)C(=CC[C@@H]4[C@@]5(C)C[C@@H](O)[C@H](O)C(C)(C)[C@@H]5CC[C@]43C)[C@H]12	none (no result: EWS-Fli inh, LGR2 antag)
O=C(Nc1cccc(Cl)c1)N1C[C@@H]2[C@H](c3ccccc31)[C@H](CO)N2CC1CCOCC1	none (no result: TROY signal inh, LMP1 NFkB inh, TWEAK-Fn14 inh)
OC(c1ccccc1)(c1ccccc1)C1CCN(CCCOc2ccc(C(F)(F)F)cc2)CC1	LGR2 antag 107.0 (no result: TROY signal inh, LMP1 NFkB inh, TWEAK-Fn14 inh)
CC(C)Cc1ccc(-c2cc3nc(NCCc4ccc(S(N)(=O)=O)cc4)ccn3n2)cc1	TWEAK-Fn14 inh 54 (no result: LMP1 NFkB inh)
CCC(C)Sc1cc(-c2nc3cc(C)ccn3c2NC2CCCCC2)ccc1OC (stereo not drawn)	none
Cc1ccc(N(C)S(=O)(=O)c2ccc(-c3cnc(C4CC4)o3)cc2)cc1	EWS-Fli inh 52
Cc1ccc2nc(-c3ccc4c(c3)OCCO4)cn2c1	TROY signal inh 78, LMP1 NFkB inh 85, TWEAK-Fn14 inh 101, LGR2 antag 91
CNC[C@@H]1Oc2cc(-c3ccncc3)ccc2S(=O)(=O)N([C@@H](C)CO)C[C@H]1C	none (no result: TROY signal inh, LMP1 NFkB inh, TWEAK-Fn14 inh)
CC1=CC(C)(C)Nc2ccc(OC(=O)CN3C(=O)c4cccc5cccc(c45)C3=O)cc21	TWEAK-Fn14 inh 52 (no result: EWS-Fli inh)
Cc1ccc(CNC(=O)c2ccc3c(c2)NC(=O)C(N2CCOCC2)S3)cc1 (stereo not drawn)	none
C[C@H](CO)N1C[C@H](C)[C@H](CN(C)C(=O)C2CCC2)Oc2ncc(-c3cccnc3)cc2C1=O	none (no result: TROY signal inh, LMP1 NFkB inh, TWEAK-Fn14 inh)
CC(=O)NC(CCS(C)(=O)=O)C(=O)Nc1ccc(Cl)c(Cl)c1 (stereo not drawn)	LMP1 NFkB inh 55
COc1ccc(/C=C(\CC(=O)O)c2nc3ccccc3s2)cc1O	none
O=C(CCl)Nc1nc(-c2ccco2)c(-c2ccco2)s1	none (no result: LGR2 antag)
CCCc1cc(=O)[nH]c(SCC(=O)Nc2ccc(Br)cc2)n1	none
Oc1cccc2c(NC(=S)Nc3ccc(OC(F)F)cc3)cccc12	TWEAK-Fn14 inh 91
Clc1ccc2nc(-c3ccc4c(c3)OCO4)cn2c1	LMP1 NFkB inh 60, TWEAK-Fn14 inh 73, LGR2 antag 86
Cc1cc(N2CCOCC2)nc2ccc(NC(=S)N3CCN(c4ccccc4)CC3)cc12	none
COc1ccc(CCNC(=O)N2c3ccccc3Sc3ccccc32)cc1	TWEAK-Fn14 inh 55.4 (no result: EWS-Fli inh, LGR2 antag)
Cc1ccc(SCc2cc(=O)[nH]c(SCC(=O)Nc3cc(Cl)ccc3Cl)n2)cc1	TROY signal inh 59
COc1ccc2c(C)c(Cl)c(=O)oc2c1	none (no result: EWS-Fli inh)
Cc1ccc(S(=O)(=O)c2nc(Nc3ccccc3)sc2Cl)cc1	TROY signal inh 53.9
O=C(CCN1C(=O)/C(=C/c2cccs2)SC1=S)Nc1cccc(O)c1	TROY signal inh 53.7
OCCN1CCN(CC/C=C2/c3ccccc3Sc3ccc(Cl)cc32)CC1	LMP1 NFkB inh 79.5 (no result: LGR2 antag)
O=C(Nc1nc(-c2cccs2)cs1)c1ccc(S(=O)(=O)N2CCCCC2)cc1	TWEAK-Fn14 inh 59
NC(=O)c1cc2c3ccccc3ccn2c1-c1ccccc1	TWEAK-Fn14 inh 52
Cc1ccc(C)n1-n1cnc2sc(-c3ccccc3)cc2c1=O	none (no result: EWS-Fli inh)
C[C@@H]1CCCCO[C@H](CN(C)S(=O)(=O)c2ccc(Cl)cc2)[C@@H](C)CN([C@@H](C)CO)C(=O)c2cc(NC(=O)Cc3ccccc3)ccc2O1	none (no result: TROY signal inh, LMP1 NFkB inh, TWEAK-Fn14 inh)
O=C(Nc1ccccc1)C1=C[C@@H](C2CCCCC2)C[C@@H](OCc2ccc(CO)cc2)O1	TROY signal inh 73, TWEAK-Fn14 inh 57
Cc1noc(/C=C/c2ccco2)c1S(=O)(=O)N1CCC(C(=O)NCc2ccco2)CC1	none (no result: EWS-Fli inh, LGR2 antag)

Compound activity as filed in PubChem BioAssay.
